In PubChem BioAssay (EPA / NIEHS) one finds outcome and AC50 data, which are given here for 40 molecules.

Each structure is given as a SMILES string. Records with an inconclusive call do not appear. The source made the active and inactive calls. Rule for the calls: active = hit-call score of the fitted dose curve at least 0.9, where 1 is the maximum; inconclusive = response in the unintended direction; inactive = score below 0.9.

The nature of the test: ACEA_ER_AUC_viability: ACEA Biosciences xCELLigence Real-Time Cell Analysis on Estrogen Receptor Agonism for Viability (AID 2283782).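 Note: continuous compound exposure with impedance area under curve over 80 h; hit means loss of impedance signal meaning reduced cell growth or viability.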 The procedure: ACEA_ER is a cell-based, single-readout assay that uses T47D, a human breast cell line, with measurements taken at 80 hours after chemical dosing in a 96-well plate, although TO2 (mc0.srcf) used a 384-well plate. Differences in plate size can be ignored given data normalization.ACEA_ER_AUC_viability is one of two assay component(s) measured or calculated from the ACEA_ER assay. It is designed to make measurements of real-time cell-growth kinetics, a form of growth reporter, as detected with electrical impedance signals by Real-Time Cell Electrode Sensor (RT-CES) technology.Data from the assay component ACEA_ER_AUC_viability was analyzed in the positive analysis fitting direction relative to DMSO as the negative control and baseline of activity. Using a type of growth reporter, loss-of-signal activity can be used to understand changes in the viability. Furthermore, this assay endpoint can be referred to as a secondary readout, because this assay has produced multiple assay endpoints where this one serves a viability function. To generalize the intended target to other relatable targets, this assay endpoint is annotated to the cell cycle intended target family, where the subfamily is cytotoxicity.
The xCELLigence system Multi-E-Plate stations were used to measure the time-dependent response to chemicals. Each compound was tested in an eight-point, 1:4 serial dilution series starting at a maximum final concentration of 100 uM. A maximum starting concentration of 0.5% DMSO was present in the 100 uM chemical samples and was diluted along with the test article dilution series. The screen was performed in biological duplicate using two separate, 96-well, E-Plates 96 for each dilution series (n = 2). Positive controls (MG132 and E2) and a negative control (assay media) were tested in quadruplicate on each testing plate. Then, 0.5% and 0.125% DMSO were tested in duplicates in each plate to serve as solvent controls for the 2 highest concentrations of testing compounds: 100 uM and 25 uM. Reference compounds were tested with 8 concentrations with 1:5 serial dilutions. All screening was carried out by ACEA Biosciences, Inc. (San Diego, CA). T-47D cells purchased from ATCC were maintained in RPMI1640 media supplemented with 10% characterized fetal bovine serum (FBS). Before screening, T-47D cells were preconditioned in assay medium: phenol red-free RPMI1640 supplemented with 10% charcoal-stripped FBS. Cells were then detached and seeded in E-Plates 96 in assay medium. After overnight monitoring of growth once every hour, compounds were added to […] cells and remained in the medium until the end of the experiment. Cellular responses were then recorded once every 5 min for the first 5 h, and once every hour for an additional 100 h.
As for `CCCCCCCCCCCCCCCO`, the outcome was inactive.

On to `CCCC(=O)OCC`, for which the result was inactive.

In the case of `CCc1cc(SCc2sc(-c3ccc(C(F)(F)F)cc3)nc2CN2CCN(c3ccc(OC)cc3)CC2)ccc1OCC(=O)O`, the AC50 was 34.5 µM (active).

Take `O=c1n(CC2CO2)c(=O)n(CC2CO2)c(=O)n1CC1CO1` (stereo not given): the AC50 was 35.7 µM (active).

Consider `C=CC(=C)CCC=C(C)C`, for which the call was inactive.

On to `Cc1ccc(O)cc1`, for which the molecule was classed as inactive.

Turning to `C[C@](N)(Cc1ccc(O)c(O)c1)C(=O)O`, the outcome was inactive.

Take `COc1ccc2sc(C(=O)Nc3nnn[nH]3)c(OC(C)C)c2c1`: the AC50 is 9.87 µM (active).

Turning to `CCCCCCc1ccc(O)cc1O`, the AC50 is 80.1 µM (active).

`CC(C)(O)c1coc(S(=O)(=O)NC(=O)Nc2c3c(cc4c2CCC4)CCC3)c1`: the molecule was classed as inactive.

As for `O=C(O)c1cccc(Oc2ccccc2)c1`, the outcome was inactive.

In the case of `Cn1cnc([N+](=O)[O-])c1Sc1ncnc2nc[nH]c12`, the AC50 was 1.42 µM (active).

On to `CC(C)=CCCC(C)CCO` (stereo not given), for which the molecule was classed as inactive.

For `COc1cccc(-c2ccc(/C=C\CN3CCCCCC3)cc2Cl)c1`, the AC50 is 56.3 µM (active).

Turning to `CN(C)c1ccc(N=NS(=O)(=O)O)cc1`, the molecule was called inactive.

Turning to `CCCCC(CC)COC(=O)c1ccc(C(=O)OCC(CC)CCCC)cc1` (stereo not given), the AC50 is 80 µM (active).

With `Clc1nc(Cl)c(Cl)c(Cl)c1Cl`, the AC50 was 92 µM (active).

As for `COC(=O)CC(=O)OC`, the outcome was inactive.

For `COCCOc1cc2cc(C(=O)NC3CCN(C(C)C)CC3)n(CC(=O)Nc3ccc(Cl)cn3)c2cn1`, the call was inactive.

Consider `CCn1nc(Cc2ccccc2)cc1C1CCN(C[C@H]2C[C@H](N(C)[C@@H](C(=O)O)C(C)C)C[C@@H]2c2cccc(F)c2)CC1`, for which the AC50 is 7.91 µM (active).

On to `CCOCCO`, for which the call was inactive.

For `C1=CCCC=CCCC=CCC1`, the molecule was classed as inactive.

Consider `CCOC(=O)c1ccc(C2CCC(NC[C@H](O)COc3ccc(O)c(NS(C)(=O)=O)c3)CC2)cc1` (stereo not given in full), for which the AC50 is 5.31 µM (active).

Consider `CNS(=O)(=O)c1cc(C(=O)N2CCC(CCN3C4CCC3CC(n3c(C)nc5ccccc53)C4)(c3cccc(F)c3)CC2)c(Cl)cc1F` (stereo not given), for which the AC50 was 19.2 µM (active).

With `CCOc1cccc(-n2cc(C(=O)N3CCN(c4cc(C(=O)O)c5ccccc5c4)CC3)nc2-c2ccc(C)cc2)c1`, the call was inactive.

On to `CCOC(=O)COc1ccc2c(c1)CC(NCC(O)c1cccc(Cl)c1)CC2` (stereo not given), for which the AC50 is 16.2 µM (active).

As to `Oc1ccc2c(c1)-c1ccccc1C2`, the AC50 was 79.2 µM (active).

`CCC(C)(C)C(=O)O[C@H]1C[C@@H](C)C=C2C=C[C@H](C)[C@H](CC[C@@H]3C[C@@H](O)CC(=O)O3)[C@H]21`: the AC50 is 30.5 µM (active).

In the case of `O=c1[nH]c2ccc(S(=O)CCN3CCC(Cc4ccc(F)cc4)CC3)cc2o1` (stereo not given), the outcome was inactive.

Turning to `Cc1ccc(S(=O)(=O)O)cc1C`, the result was inactive.

Turning to `Cc1ccc(N)cc1O`, the outcome was inactive.

For the molecule `Cc1ccc(C)c(O)c1`, the molecule was classed as inactive.

On to `O=P(OC(CCl)CCl)(OC(CCl)CCl)OC(CCl)CCl`, for which the result was inactive.

In the case of `CCNc1ccccc1`, the molecule was called inactive.

Take `CC[C@H]1CC[C@H](NCc2cc3c(cc2OC)[C@H]2C[C@H]2C(=O)N3C)[C@H](c2ccccc2)N1`: the AC50 is 18.5 µM (active).

Consider `C1N2CN3CN1CN(C2)C3`, for which the result was inactive.

For the molecule `O=C1CCC(N2C(=O)c3ccccc3C2=O)C(=O)N1` (stereo not given), the result was inactive.

Regarding `Cn1c(=O)c2c(ncn2C)n(C)c1=O`, the result was inactive.

For the molecule `CCCCCCCCO`, the molecule was called inactive.

As to `Cc1c(-c2cccnc2)c2ccccc2n1CCCCC(=O)O`, the AC50 was 17.3 µM (active).
